# According to the supplement of paper PMC10849652:
# Targets with a hit are over-represented here; the source holds about 7,900 in all. About 0.6% of all pairs of compound and target were hits.
# Compound: c1cn2cc(-c3ccc4cn[nH]c4c3)nc(Nc3ccc(N4CCOCC4)cc3)c2n1 [entospletinib]
# Experiment: log2 fold change, soluble protein after heating vs DMSO (PISA); higher = thermal stabilisation; K562 cells, 10 uM, 30 min; active = over 0.2 and 3.5 SD of the protein, either way, in both replicates (recomputed)
# In short: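 Soluble protein was defined as the supernatant after 21,000xg for 90 min. It came from K562 cells at 2×10^6 cells/mL given 10 μM compound for 30 min, heated in aliquots for 3 min across 48°C-58°C, pooled, and extracted in PBS with 0.5% NP-40 at 4°C, and was quantified by TMTpro 16plex LC-MS/MS with equalised channel sums. Thermal stability against control samples, from duplicates, is reported as log2 fold change.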
# UniProt Q7Z7A3, sequence (Q7Z7A3 whole entry, looked up): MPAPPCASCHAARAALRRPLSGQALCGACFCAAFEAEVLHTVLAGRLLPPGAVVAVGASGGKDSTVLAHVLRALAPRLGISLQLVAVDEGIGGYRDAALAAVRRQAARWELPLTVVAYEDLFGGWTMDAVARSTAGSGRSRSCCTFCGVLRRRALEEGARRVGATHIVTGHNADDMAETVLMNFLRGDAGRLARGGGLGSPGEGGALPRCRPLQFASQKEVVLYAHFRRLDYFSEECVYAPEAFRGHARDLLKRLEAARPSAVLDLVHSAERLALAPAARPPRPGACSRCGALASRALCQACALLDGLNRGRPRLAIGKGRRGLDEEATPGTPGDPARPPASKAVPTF
# UniProt Q9NXW2, sequence (Q9NXW2 whole entry, looked up): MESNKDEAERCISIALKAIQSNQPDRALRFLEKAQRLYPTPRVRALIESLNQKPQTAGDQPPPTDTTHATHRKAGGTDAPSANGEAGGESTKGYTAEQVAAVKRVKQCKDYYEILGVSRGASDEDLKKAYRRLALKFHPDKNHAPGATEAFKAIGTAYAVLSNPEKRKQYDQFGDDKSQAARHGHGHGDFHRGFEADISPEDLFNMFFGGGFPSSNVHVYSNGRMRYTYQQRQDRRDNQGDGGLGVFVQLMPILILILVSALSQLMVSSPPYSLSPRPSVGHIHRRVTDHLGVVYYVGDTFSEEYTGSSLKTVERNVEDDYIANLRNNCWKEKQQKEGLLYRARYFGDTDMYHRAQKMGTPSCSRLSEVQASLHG
# UniProt P13498, sequence (P13498 whole entry, looked up): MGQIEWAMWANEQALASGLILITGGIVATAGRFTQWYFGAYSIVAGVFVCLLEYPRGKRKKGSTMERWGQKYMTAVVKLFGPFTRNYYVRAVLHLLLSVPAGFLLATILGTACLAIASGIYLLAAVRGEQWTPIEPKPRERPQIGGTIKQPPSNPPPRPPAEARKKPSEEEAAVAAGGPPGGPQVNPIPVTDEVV
# UniProt Q96DA6, sequence (Q96DA6 whole entry, looked up): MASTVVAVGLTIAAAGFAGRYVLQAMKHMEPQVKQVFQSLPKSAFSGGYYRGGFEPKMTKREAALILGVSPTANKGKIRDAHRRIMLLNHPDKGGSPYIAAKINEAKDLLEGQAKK
# UniProt Q7L576, sequence (Q7L576 whole entry, looked up): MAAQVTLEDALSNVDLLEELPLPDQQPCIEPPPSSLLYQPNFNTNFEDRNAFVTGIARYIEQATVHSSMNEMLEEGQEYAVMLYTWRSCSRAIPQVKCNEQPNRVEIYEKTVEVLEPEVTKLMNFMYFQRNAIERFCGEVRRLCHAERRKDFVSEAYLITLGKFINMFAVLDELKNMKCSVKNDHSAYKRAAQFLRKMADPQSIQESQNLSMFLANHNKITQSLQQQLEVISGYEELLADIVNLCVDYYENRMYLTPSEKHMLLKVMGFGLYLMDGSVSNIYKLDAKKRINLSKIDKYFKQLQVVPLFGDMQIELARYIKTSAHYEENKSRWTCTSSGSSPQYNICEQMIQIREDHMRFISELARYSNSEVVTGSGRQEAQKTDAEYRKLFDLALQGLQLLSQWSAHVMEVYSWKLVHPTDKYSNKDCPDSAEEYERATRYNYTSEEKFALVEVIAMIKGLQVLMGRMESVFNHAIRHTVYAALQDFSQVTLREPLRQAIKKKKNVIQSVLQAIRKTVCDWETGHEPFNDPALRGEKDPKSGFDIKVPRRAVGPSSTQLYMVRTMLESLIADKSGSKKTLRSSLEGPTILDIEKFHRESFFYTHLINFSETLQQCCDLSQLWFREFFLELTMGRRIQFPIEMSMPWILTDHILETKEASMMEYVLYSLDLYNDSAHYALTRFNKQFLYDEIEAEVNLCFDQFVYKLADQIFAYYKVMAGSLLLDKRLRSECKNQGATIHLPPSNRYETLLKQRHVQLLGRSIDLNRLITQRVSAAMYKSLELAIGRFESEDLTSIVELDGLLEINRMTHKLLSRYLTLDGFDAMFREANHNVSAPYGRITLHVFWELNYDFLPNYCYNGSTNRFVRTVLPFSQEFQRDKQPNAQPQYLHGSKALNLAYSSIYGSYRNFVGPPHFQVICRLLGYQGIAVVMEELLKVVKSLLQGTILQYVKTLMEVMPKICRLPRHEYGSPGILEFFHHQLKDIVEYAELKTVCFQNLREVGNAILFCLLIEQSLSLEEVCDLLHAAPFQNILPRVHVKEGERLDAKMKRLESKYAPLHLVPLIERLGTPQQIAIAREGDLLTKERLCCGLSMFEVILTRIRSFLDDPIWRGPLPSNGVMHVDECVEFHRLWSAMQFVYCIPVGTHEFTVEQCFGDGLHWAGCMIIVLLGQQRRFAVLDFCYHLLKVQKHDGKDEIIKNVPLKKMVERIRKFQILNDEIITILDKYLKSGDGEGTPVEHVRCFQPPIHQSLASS
# UniProt P00374, sequence (P00374 whole entry, looked up): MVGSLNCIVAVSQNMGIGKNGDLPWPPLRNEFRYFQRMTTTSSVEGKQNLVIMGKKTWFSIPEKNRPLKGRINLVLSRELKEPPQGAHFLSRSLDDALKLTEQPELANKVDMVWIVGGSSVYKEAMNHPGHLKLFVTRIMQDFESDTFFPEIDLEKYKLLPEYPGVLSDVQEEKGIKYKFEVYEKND
# UniProt P50570, sequence (P50570 whole entry, looked up): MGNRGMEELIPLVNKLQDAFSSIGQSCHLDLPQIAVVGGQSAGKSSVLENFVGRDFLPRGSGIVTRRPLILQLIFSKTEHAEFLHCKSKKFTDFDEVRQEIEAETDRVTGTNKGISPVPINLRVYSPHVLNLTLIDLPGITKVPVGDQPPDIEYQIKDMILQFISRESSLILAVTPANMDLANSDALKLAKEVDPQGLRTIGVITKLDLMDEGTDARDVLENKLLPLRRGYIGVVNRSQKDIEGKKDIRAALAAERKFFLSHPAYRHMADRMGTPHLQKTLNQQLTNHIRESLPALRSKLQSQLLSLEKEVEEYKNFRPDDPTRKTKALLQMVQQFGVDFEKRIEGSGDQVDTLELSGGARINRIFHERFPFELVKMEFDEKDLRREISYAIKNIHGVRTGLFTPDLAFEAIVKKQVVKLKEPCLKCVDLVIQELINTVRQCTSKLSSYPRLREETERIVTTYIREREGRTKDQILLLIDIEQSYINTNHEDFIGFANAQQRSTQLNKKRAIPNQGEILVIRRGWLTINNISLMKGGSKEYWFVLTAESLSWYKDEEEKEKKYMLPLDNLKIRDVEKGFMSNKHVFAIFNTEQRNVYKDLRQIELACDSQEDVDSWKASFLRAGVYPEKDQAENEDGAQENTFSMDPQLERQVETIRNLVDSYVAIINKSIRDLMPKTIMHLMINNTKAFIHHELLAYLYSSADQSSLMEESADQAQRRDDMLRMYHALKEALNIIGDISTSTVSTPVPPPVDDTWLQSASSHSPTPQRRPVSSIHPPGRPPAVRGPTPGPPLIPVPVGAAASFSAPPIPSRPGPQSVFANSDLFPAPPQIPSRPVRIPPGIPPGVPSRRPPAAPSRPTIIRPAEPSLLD
# UniProt P98082, sequence (P98082 whole entry, looked up): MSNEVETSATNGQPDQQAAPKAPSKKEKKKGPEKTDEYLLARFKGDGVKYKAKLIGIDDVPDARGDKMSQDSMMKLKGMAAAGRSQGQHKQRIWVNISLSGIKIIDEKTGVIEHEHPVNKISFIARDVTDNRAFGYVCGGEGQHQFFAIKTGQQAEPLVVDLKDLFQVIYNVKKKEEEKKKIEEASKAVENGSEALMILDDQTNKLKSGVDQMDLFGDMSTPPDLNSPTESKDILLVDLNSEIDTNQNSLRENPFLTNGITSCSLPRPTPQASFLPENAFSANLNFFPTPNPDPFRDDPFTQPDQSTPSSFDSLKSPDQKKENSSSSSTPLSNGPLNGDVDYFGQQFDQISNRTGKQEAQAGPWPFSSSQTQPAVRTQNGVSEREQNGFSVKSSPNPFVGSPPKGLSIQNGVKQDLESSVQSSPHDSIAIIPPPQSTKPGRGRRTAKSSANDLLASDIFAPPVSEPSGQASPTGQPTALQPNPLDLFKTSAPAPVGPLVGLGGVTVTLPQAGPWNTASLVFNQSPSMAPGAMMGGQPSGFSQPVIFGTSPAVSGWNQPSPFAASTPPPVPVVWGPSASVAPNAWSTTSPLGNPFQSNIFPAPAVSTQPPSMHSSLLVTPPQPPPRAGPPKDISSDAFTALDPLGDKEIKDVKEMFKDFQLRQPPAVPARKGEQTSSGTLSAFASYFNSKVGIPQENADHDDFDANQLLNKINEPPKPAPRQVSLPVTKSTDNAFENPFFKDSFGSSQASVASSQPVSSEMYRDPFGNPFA
# UniProt P18074, sequence (P18074 whole entry, looked up): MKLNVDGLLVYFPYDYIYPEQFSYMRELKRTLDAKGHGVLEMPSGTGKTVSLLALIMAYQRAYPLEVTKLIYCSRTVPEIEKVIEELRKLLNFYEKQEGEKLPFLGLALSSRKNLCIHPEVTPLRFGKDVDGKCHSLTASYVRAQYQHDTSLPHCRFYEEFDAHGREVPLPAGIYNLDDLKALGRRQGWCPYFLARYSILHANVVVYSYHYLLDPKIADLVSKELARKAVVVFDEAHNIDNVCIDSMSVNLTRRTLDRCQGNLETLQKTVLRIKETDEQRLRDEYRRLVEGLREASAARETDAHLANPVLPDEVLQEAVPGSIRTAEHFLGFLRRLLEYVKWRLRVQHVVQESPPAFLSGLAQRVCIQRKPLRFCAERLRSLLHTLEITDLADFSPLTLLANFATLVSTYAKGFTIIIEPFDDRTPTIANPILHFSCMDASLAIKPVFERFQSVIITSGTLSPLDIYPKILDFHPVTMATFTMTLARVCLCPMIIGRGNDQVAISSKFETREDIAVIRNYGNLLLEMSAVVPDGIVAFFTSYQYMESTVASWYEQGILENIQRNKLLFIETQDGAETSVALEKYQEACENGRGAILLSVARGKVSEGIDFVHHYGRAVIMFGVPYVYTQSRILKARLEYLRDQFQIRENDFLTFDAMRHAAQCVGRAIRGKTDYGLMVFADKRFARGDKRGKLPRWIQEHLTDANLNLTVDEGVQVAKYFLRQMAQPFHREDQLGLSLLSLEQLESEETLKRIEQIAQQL
# UniProt Q96GE9, sequence (Q96GE9 whole entry, looked up): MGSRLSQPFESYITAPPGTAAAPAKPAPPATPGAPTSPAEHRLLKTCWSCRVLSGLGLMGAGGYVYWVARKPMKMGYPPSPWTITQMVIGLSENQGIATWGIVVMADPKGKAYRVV
row,Target,log2 fold change
1,DNAJC1 (UniProt Q96KC8),0.015 (inactive)
2,DYNC1LI2 (UniProt O43237),-0.005 (inactive)
3,EXOC7 (UniProt Q9UPT5),-0.106 (inactive)
4,DNAJC19 (UniProt Q96DA6),0.026 (inactive)
5,EXOSC10 (UniProt Q01780),0.1 (inactive)
6,CTSV (UniProt O60911),0.013 (inactive)
7,DNAAF2 (UniProt Q9NVR5),0.051 (inactive)
8,DMAC1 (UniProt Q96GE9),0.073 (inactive)
9,CYBA (UniProt P13498),0.069 (inactive)
10,DAB2 (UniProt P98082),0.043 (inactive)
11,ERLIN1 (UniProt O75477),-0.049 (inactive)
12,FAM50A (UniProt Q14320),-0.006 (inactive)
13,DNM2 isoform 4 (UniProt P50570),-0.257 (inactive)
14,CYB561A3 isoform 2 (UniProt Q8NBI2),0.315 (inactive)
15,FAM160B1 (UniProt Q5W0V3),0.008 (inactive)
16,ERCC2 (UniProt P18074),0.154 (inactive)
17,CTSC (UniProt P53634),-0.047 (inactive)
18,DHX36 (UniProt Q9H2U1),0.016 (inactive)

row,Target,log2 fold change
1,EEF1D isoform 2 (UniProt P29692),0.031 (inactive)
2,CYFIP1 (UniProt Q7L576),-0.018 (inactive)
3,ELOVL1 (UniProt Q9BW60),-0.007 (inactive)
4,EIF3J (UniProt O75822),-0.005 (inactive)
5,DENND10 (UniProt Q8TCE6),-0.006 (inactive)
6,DNAH10 (UniProt Q8IVF4),-0.132 (inactive)
7,DUS3L (UniProt Q96G46),-0.086 (inactive)
8,CTSA (UniProt P10619),0.041 (inactive)
9,CTNNBL1 (UniProt Q8WYA6),0.069 (inactive)
10,DBR1 (UniProt Q9UK59),0 (inactive)
11,DDX46 (UniProt Q7L014),-0.043 (inactive)
12,DNTTIP2 (UniProt Q5QJE6),0.108 (inactive)
13,DDB1 (UniProt Q16531),0.001 (inactive)
14,DNAJB12 (UniProt Q9NXW2),0.01 (inactive)
15,DHFR (UniProt P00374),0.013 (inactive)
16,CTU1 (UniProt Q7Z7A3),0.006 (inactive)
17,CTSB (UniProt P07858),0.008 (inactive)
